Measurements taken from PubChem BioAssay (NCI).
Compounds without any hit were thinned out: in the full panel of roughly 83,000, 20% have a hit.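 Negative percent growth values reflect cell death: -40 means 40% of the cells present at the start died, and -100 means all died.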 A number with no mark means an inactive call. Calls of active or inactive are those of the source. The calls were made as follows: active = growth percent below 10; inactive = the rest.

Tests used:
Assay in all cases: NCI-60 one-dose screen, 48 h (100 = growth as untreated, 0 = no growth, -100 = all killed)
[1] = tested on: DU-145 prostate; conditions: 10 µM unless noted
[2] = tested on: K-562 leukemia; conditions: 10 µM unless noted
[3] = tested on: MALME-3M melanoma; conditions: 10 µM unless noted
[4] = tested on: MDA-MB-231 breast; conditions: 10 µM unless noted
[5] = tested on: RXF 393 renal; conditions: 10 µM unless noted
[6] = tested on: SF-268 CNS; conditions: 10 µM unless noted
[7] = tested on: SF-295 CNS; conditions: 10 µM unless noted
[8] = tested on: SF-539 CNS; conditions: 10 µM unless noted
[9] = tested on: UACC-257 melanoma; conditions: 10 µM unless noted
[10] = tested on: M14 melanoma; conditions: 10 µM unless noted
[11] = tested on: HCT-15 colon; conditions: 10 µM unless noted
[12] = tested on: HT29 colon; conditions: 10 µM unless noted
[13] = tested on: SNB-75 CNS; conditions: 10 µM unless noted
[14] = tested on: SNB-19 CNS; conditions: 10 µM unless noted
[15] = tested on: U251 CNS; conditions: 10 µM unless noted
[16] = tested on: PC-3 prostate; conditions: 10 µM unless noted
[17] = tested on: SK-MEL-5 melanoma; conditions: 10 µM unless noted
[18] = tested on: UACC-62 melanoma; conditions: 10 µM unless noted
[19] = tested on: LOX IMVI melanoma; conditions: 10 µM
[20] = tested on: SK-MEL-28 melanoma; conditions: 10 µM unless noted

SMILES	growth [1]	growth [2]	growth [3]	growth [4]	growth [5]	growth [6]	growth [7]	growth [8]	growth [9]	growth [10]	growth [11]	growth [12]	growth [13]	growth [14]	growth [15]	growth [16]	growth [17]	growth [18]	growth [19]	growth [20]
CCOC(=O)C(CCC#N)(CCC#N)C(=O)OCC	110%	115%	113%	105%	104%	99.2%	96.4%	103%	103%	89.2%	98.7%	111%	80.9%	100%	102%	97.6%	102%	103%	111%	107%
Nc1nc(N)nc(N2CCCCC2)n1	107%	105%	96.3%	96.5%	105%	107%	113%	97.6%	101%	111%	107%	98.2%	118%	115%	101%	99.5%	100%	104%	104%	114%
CN(C)c1ccc2c(N(C)C)cc(N(C)C)nc2c1	93%	64.4%	98.4%	64.2%	97.7%	91.6%	65.9%	84.9%	122%	81.7%	92%	34.4%	92.5%	84.5%	90.8%	72.6%	100%	81.9%	87.7%	84.4%
CC1CCC(C)(C)c2ccccc21 (stereo not drawn)	110%	115%	100%	94.6%	109%	104%	89.2%	97.2%	100%	95.7%	101%	103%	82.9%	103%	99.2%	93.5%	95.8%	103%	98.6%	97.3%
COc1cc(C(=O)N2CCN(c3ccccc3)CC2)c2ccccc2n1	1.57% (active)	16.5%	54.6%	5.71% (active)	-39.8% (active)	42.9%	7.61% (active)	-4.8% (active)	51.1%	0.444% (active)	18.3%	-19% (active)	20.9%	28.4%	11.1%	35.5%	16.8%	32.6%	16.5%	54.6%
C=C(C)[C@@H]1CC[C@]2(CO)CC[C@]3(C)[C@H](CC[C@@H]4[C@@]5(C)CC[C@H](O)C(C)(C)[C@@H]5CC[C@]43C)[C@@H]12	28.2%	24.3%	63%	4.46% (active)	-50.7% (active)	54.6%	71.4%	-33% (active)	6.89% (active)	49.3%	89.7%	46.2%	3.72% (active)	48%	24.9%	38.7%	-60.5% (active)	60.5%	32.2%	–
CN1C(=O)NC(c2ccc(Cl)cc2)(c2ccc(Cl)cc2)C1=O	102%	70.1%	108%	99.8%	62%	102%	102%	111%	118%	100%	106%	93%	84.2%	105%	94.9%	84.6%	98.9%	83.8%	96.2%	102%
CCNC(=O)Oc1ccc[nH]c1=O	117%	93.4%	103%	109%	116%	118%	106%	98.2%	97.8%	102%	97.9%	109%	85.3%	98.8%	104%	96.5%	95.2%	96.1%	99.1%	125%
O=C(CCCl)OCCOc1ccccc1	101%	93.2%	97.7%	111%	112%	94.6%	105%	95.8%	110%	102%	105%	102%	96.1%	108%	99.9%	95.9%	108%	108%	96.6%	107%
CCCCNC(=O)c1ccc(OCC)cc1	108%	112%	101%	108%	109%	106%	106%	104%	102%	99.7%	105%	107%	102%	105%	99.1%	90.9%	103%	98.2%	95.2%	101%
CCCCCC#CC(=O)O	132%	103%	99.9%	110%	125%	110%	103%	103%	104%	120%	105%	99.5%	99.7%	108%	98.4%	98.2%	111%	104%	104%	113%
CC(=O)OC(C)c1cccc(C#N)c1 (stereo not drawn)	108%	103%	103%	108%	110%	103%	102%	101%	100%	97.4%	105%	104%	89.7%	105%	99%	96.4%	99.1%	104%	101%	114%
C=CCC(OC(C)=O)c1ccc(C(C)C)cc1 (stereo not drawn)	118%	108%	124%	122%	113%	110%	126%	104%	105%	114%	107%	92.5%	102%	101%	122%	99.1%	117%	105%	104%	120%
O=S1(=O)c2ccccc2Oc2ccccc21	107%	114%	110%	110%	90.7%	107%	91.8%	96.1%	103%	101%	101%	99.6%	80.5%	104%	94%	92.7%	108%	102%	102%	99.4%
CCOC(=O)c1ccc(C(C)(C)C)cc1	104%	94.5%	103%	114%	118%	98.9%	108%	110%	99.9%	104%	111%	109%	102%	112%	97.5%	105%	105%	106%	99.8%	109%
COC1C(=O)CCC2(CO2)C1(O)C1(C)OC1CCC(C)C (stereo not drawn)	48.7%	47.6%	103%	107%	69.5%	74.6%	72.9%	88%	39.9%	56.5%	56.4%	60.3%	77.5%	51.5%	42.3%	74.6%	64.6%	70.4%	50.3%	–
CN1CCN(C(=S)S)CC1	102%	73.5%	143%	106%	130%	102%	127%	104%	105%	105%	100%	75.5%	105%	103%	102%	98.4%	111%	101%	87.9%	115%

SMILES	growth [1]	growth [2]	growth [3]	growth [4]	growth [5]	growth [6]	growth [7]	growth [8]	growth [9]	growth [10]	growth [11]	growth [12]	growth [13]	growth [14]	growth [15]	growth [16]	growth [17]	growth [18]	growth [19]	growth [20]
CCOC(=O)c1c[nH][nH]c1=O	117%	116%	129%	108%	110%	110%	112%	94.9%	59.1%	96.5%	103%	105%	118%	99.1%	103%	108%	105%	96.2%	97.8%	127%
COC1OC(CO)C(OC)C(O)C1O (stereo not drawn)	105%	102%	111%	111%	99.4%	95.7%	96.7%	99%	106%	103%	100%	110%	103%	105%	99.6%	103%	103%	96.2%	95.6%	95.9%
Cc1ccc(N)c(S(=O)(=O)O)c1	125%	45.1%	129%	109%	108%	115%	116%	98.2%	101%	101%	103%	96.1%	75.6%	99.5%	104%	107%	98.1%	98.9%	104%	126%
CCN1CCCC(N2c3ccccc3Sc3ccccc32)C1 (stereo not drawn)	94.1%	91.8%	92.1%	76.5%	104%	103%	107%	103%	104%	99.8%	102%	89.3%	92.8%	110%	94.6%	97.4%	97%	104%	91.2%	105%
CC1(C)CC(=O)C=C(N)C1	128%	146%	155%	104%	94.4%	110%	98.7%	127%	87.2%	102%	102%	96.1%	76.1%	105%	98.8%	93%	131%	98.5%	98.1%	104%
Cn1/c(=N\N=C\c2ccccc2OCCO)sc2ccccc21	109%	76.7%	80.2%	72.1%	102%	94.1%	94%	92.9%	121%	103%	82.4%	109%	115%	96.7%	100%	76.5%	88%	90%	100%	124%
CCOC(=O)c1cc(Cl)c(O)c(Cl)c1	104%	121%	114%	106%	116%	97.7%	103%	106%	109%	105%	104%	103%	103%	106%	104%	101%	102%	105%	102%	106%
O=C(c1ccccc1)c1ccc(-c2ccc(O)cc2)cc1	69.8%	90.2%	84%	55.4%	-4.28% (active)	67.4%	29.6%	79.5%	25.3%	25.8%	57%	120%	43.5%	59.7%	37.3%	76.8%	23.6%	48.5%	73.4%	75.1%
CCCCCCCCCCCCCCCCCC(=O)NCCNC(=O)CCCCCCCCCCCCCCCCC	97.5%	57.4%	93.5%	75.3%	109%	89.3%	100%	96.9%	105%	95.6%	95.1%	49.1%	82.8%	108%	94.5%	65%	102%	104%	61.4%	105%
CC(=O)c1cc(O)ccc1O	114%	91.7%	111%	96.6%	88.8%	109%	104%	92.5%	104%	101%	107%	104%	103%	97.9%	104%	98.3%	113%	96.6%	98.9%	109%
C=CC(=O)OC1CCC(C(C)(C)CC)CC1 (stereo not drawn)	113%	109%	110%	106%	113%	102%	120%	105%	115%	107%	98.2%	112%	95.4%	109%	116%	104%	104%	109%	101%	110%
CCCCCCCCNC(=O)C(C)C	105%	108%	106%	109%	93%	104%	100%	96.9%	108%	95.5%	106%	95.5%	91.2%	101%	101%	94.9%	103%	96%	98%	101%
S=C=Nc1ccc2ccccc2c1	107%	96%	102%	117%	110%	108%	108%	99.9%	99.7%	103%	96.6%	105%	94.5%	101%	97.8%	102%	106%	102%	94.2%	111%
CCNc1ccc2ccccc2c1N=Nc1ccc(N=Nc2ccccc2)cc1	121%	125%	128%	93.4%	118%	117%	107%	104%	123%	104%	104%	112%	100%	112%	109%	87.1%	87.5%	72.6%	93.1%	120%
CC1CC(C)S(=O)(=O)C1 (stereo not drawn)	104%	92.4%	110%	115%	115%	111%	105%	104%	95.7%	111%	103%	99.9%	94.6%	108%	88.5%	104%	101%	92.9%	103%	111%
CCCCCCCCCCCCCC/C=C\C(CC(=O)O)C(=O)O (stereo not drawn)	110%	154%	123%	102%	117%	103%	110%	108%	107%	103%	107%	103%	90.1%	103%	107%	96.2%	104%	100%	110%	108%
